In PubChem BioAssay AID720641 (ICCB-Longwood Screening Facility, Harvard Medical School, 2013):
The campaign covered roughly 170,000 compounds. About 900 (0.53%) were called active. This is one part of a sample in which actives are shown more often than they occur.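 Rule for the calls: active = relative growth at most 50% at the other temperature and 20+ points below 30 °C, or under 10% at both; inactive = the rest, inconclusive results apart.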

Test: S. aureus growth inhibition at 42 and 30 °C, primary screen, LtaS inhibitor project, RN4220, two temperatures (AID 720641)
Conditions: OD600, 20 h, 42 °C, stronger effect = lower value

| SMILES | relative growth | relative growth (measured here: growth at 30 °C) [%] |
| --- | --- | --- |
| CN1C(=O)C(C(=O)O)C2CC1Oc1ccccc12 (stereo not given) | 91.5% (inactive) | 72.8 |
| Cc1cc(N2CCNCC2)nc(C)n1 | 91.3% (inactive) | 82.9 |
| CN(C)c1ccc(/C=C2/C(=O)C3CCN2CC3)cc1 | 112% (inactive) | 95.5 |
| [C-]#[N+]c1ccc(Cl)cc1C(C)S(=O)(=O)c1ccc(C)cc1 (stereo not given) | 4.29% (active) | 7.07 |
| O=C(Cn1cc(/C=C2/C(=O)NC(=O)N(Cc3ccco3)C2=O)c2ccccc21)NCC1CCCO1 (stereo not given) | 98.4% (inactive) | 86.3 |
